Shown are actives, neighbours in structure and some others; about 4.6% of the full set was active somewhere.
TRHR PAM: qHTS for Small Molecule Agonists and Allosteric Enhancers of Human TRH Receptor: Primary Screen for Enhancers. Thyrotropin-releasing hormone receptor (Homo sapiens), P34981. TRHR cells, fluo-8 calcium fluorescence, EC20 TRH enhancement. enhancement, % at 2 µM. hit rate 0.66% among 360,000; in the data active means enhancement above about 30%; further: 0% is about no effect
Target sequence (P34981 whole entry, looked up): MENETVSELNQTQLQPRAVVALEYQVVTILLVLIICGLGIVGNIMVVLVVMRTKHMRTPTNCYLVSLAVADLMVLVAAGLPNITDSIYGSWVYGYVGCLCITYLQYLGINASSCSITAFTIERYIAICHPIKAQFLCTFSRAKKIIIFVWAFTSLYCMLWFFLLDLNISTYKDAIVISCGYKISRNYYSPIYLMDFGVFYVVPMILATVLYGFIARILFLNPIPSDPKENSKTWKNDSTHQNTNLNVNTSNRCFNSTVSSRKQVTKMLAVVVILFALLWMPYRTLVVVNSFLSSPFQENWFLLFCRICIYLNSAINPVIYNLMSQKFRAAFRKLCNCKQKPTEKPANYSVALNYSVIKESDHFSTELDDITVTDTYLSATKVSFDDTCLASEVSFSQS
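Enhancer read-out: after compound pinning and an initial kinetic agonist-mode read, an EC20 of TRH (10 nM final) was injected and fluo-8 calcium signal (Ex 480/Em 530) followed at 1 s/cycle for 100 cycles in TRHR-expressing cells.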
D1 antagonist: Antagonist of Human D 1 Dopamine Receptor: qHTS. HEK293 TREx D1 cells, calcium flux, dopamine EC80; active compounds read low. D(1A) dopamine receptor (Homo sapiens), P21728. hit rate 3.2% among 360,000. activity change, negative = inhibition, % at 10 µM; in the data active means activity change below about -30%; further: on the % scale 0 is the no-effect control and ±100 the full control effect
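After overnight tetracycline induction at 30 C, force-coupled D1 HEK293 cells took up a no-wash calcium dye at room temperature. Compounds were added and monitored 180 s, and the response to EC80 dopamine was then recorded.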
D1 agonist: Allosteric Agonists of the Human D1 Dopamine Receptor: qHTS | activation, % at 2 µM | AID 504660, 2011 | HEK293 T-REx D1 cells, calcium flux, agonist mode | D(1A) dopamine receptor (Homo sapiens), P21728 | hit rate 1% among 360,000; further: 0% is about no effect
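Inducible HEK293 T-REx D1 cells, force-coupled to calcium signalling, were plated at 4000 cells/well with tetracycline and held overnight at 30 C. After no-wash calcium dye loading, compound-evoked calcium rise over 180 s flagged agonists.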
TRHR ag: qHTS for Small Molecule Agonists and Allosteric Enhancers of Human TRH Receptor: Primary Screen for Agonists. activation, % at 2 µM. TRHR cells, calcium flux fluo-8, FDSS agonist mode. hit rate 0.18% among 360,000. Thyrotropin-releasing hormone receptor (Homo sapiens), P34981; further: 0% is about no effect
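Read-out: compound-evoked intracellular calcium rise in TRHR cells, fluo-8 dye, kinetic FDSS fluorescence at 1 s/cycle following a 10-cycle baseline. Cells cultured overnight before dye loading (30 min–1.5 h, RT).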
D1 PAM: Potentiators of Human D1 Dopamine Receptor: qHTS; D(1A) dopamine receptor (Homo sapiens), P21728; HEK293 TREx D1 cells, calcium flux, dopamine EC20 potentiation; potentiation, % at 10 µM; hit rate 0.036% among 360,000; AID 504651, 2011; in the data active means potentiation above about 30%; further: 0% is about no effect
* marks the source's active call; other numbers are inactive results; . = no result given; ! = not active in a repeat. Unless noted, no stated cut-off is given here; in the data, active means activation above about 30%; inactive means the rest.

SMILES	TRHR PAM	D1 antagonist	D1 agonist	TRHR ag	D1 PAM
Cc1ccc(-c2nc(N3CCN(S(=O)(=O)c4ccc(F)cc4)CC3)c3ccc(Cl)cc3n2)cc1	1	-41*	3	-1	1
COCCN(Cc1cn(C)nc1-c1ccc(Oc2ccccc2)cc1)C(C)C	2	-8	1	0	-1
CCCOc1cccc(C2C(C(=O)c3ccco3)=C(O)C(=O)N2c2nnc(C)s2)c1 (centres undefined)	12	5	76*	9	.
Cc1cccc(C(=O)NC(=S)NNC(=O)c2ccccc2Cl)c1	-1	-35*	301*	35*	-4
COc1ccc(OC)c(/C=C/C(=O)OCC(=O)Nc2ccc(Cl)c(S(=O)(=O)N(C)C)c2)c1	0	-35*	7	0	3
O=C(CC1CCCC1)N1CCN(S(=O)(=O)c2ccc(F)cc2)CC1	3	14	7	0	.
O=C(CCN1CCN(c2ccccc2F)CC1)Nc1ccc(F)cc1	-3	-14	2	0	-26
O=C(COC(=O)CNC(=O)c1cccc([N+](=O)[O-])c1)Nc1ccccc1OC(F)F	34*	-8	4	-1	2
CCOC(=O)C1CCN(c2nc3c(S(=O)(=O)c4ccccc4)nnn3c3ccsc23)CC1	3	2	5	0	-3
Cc1cc(F)ccc1NC(=O)CCS(=O)(=O)c1cc2c(cc1C)NC(=O)CO2	-4	-15	8	0	-2
O=C(c1ccc(S(=O)(=O)N2CCC(c3nc4ccccc4[nH]3)CC2)cc1)N1CCOCC1	7	-89*	2	0	8
CCCN(CCC)c1ccc(/C=C/c2ccc3cc(OCC)ccc3n2)cc1	-4	-19	33*	35*	-3
O=CN1CCCN(Cc2nc(Cc3ccccc3F)no2)CC1	-6	0	4	0	-4
Cc1noc(C)c1C(=O)NCCCc1ccccc1	4	-9	-1	0	0
CCc1ccc(CN2CCc3nc(Nc4ccc5c(c4)OCCO5)ncc3C2)cc1	4	-66*	1	1	0
Cc1cccc(Cc2cnc(NC(=O)c3ccc4c(c3)CC(c3ccccc3)OC4=O)s2)c1 (centres undefined)	8	0	1	0	0
CCc1ccc(C2=NN(C(=O)OC)C(O)(C(F)(F)F)C2)cc1 (centres undefined)	-2	0	2	0	-7
Cc1ccc(CNS(=O)(=O)NCc2ccccc2)cc1	38*	-25	2	-1	-2
COc1ccccc1N1CCN(CCCNC(=O)Nc2ccccc2C)CC1	-12	-42*	2	0	-8
CCOC(=O)c1noc2ncnc(Nc3cccc(C(F)(F)F)c3)c12	0	-4	2	0	-3
CCCNC(=O)OC[C@H]1O[C@H](CCO/N=C/C[C@@H]2C=C[C@H](OC(C)=O)[C@@H](COC(C)=O)O2)C=C[C@@H]1Oc1ccc(OC)cc1	1	-30*	4	0	-5
COc1ccc(C(=O)Nc2ccc3nc(SCC(=O)N(C)c4ccccc4)sc3c2)cc1	-2	-3	32*	-1	4
CC1CCCC(NC(=O)C2CCCN2S(=O)(=O)c2cccc3nsnc23)C1C (centres undefined)	36*	17	2	1	.
CC(C)(O)C#Cc1ccc(CN2CCN(Cc3ccsc3)C(CCO)C2)s1 (centres undefined)	-5	-5	1	2	-1
O=c1cc(O)c(-c2ccc(Cl)c(Cl)c2)c(Cl)[nH]1	35*	1	1	1	-6
SMILES	TRHR PAM	D1 antagonist	D1 agonist	TRHR ag	D1 PAM
CC(=O)N1CCN(c2cc(N3CCCC3)c(F)cc2[N+](=O)[O-])CC1	-4	-14	1	-3	-2
CCCCCCc1cc2cc(S(=O)(=O)c3ccc(C)cc3)c(=O)oc2cc1O	47*	-8	27	29	-7
Cc1cccc2cc(CN(CCCN(C)C)C(=S)NCCc3ccccc3)c(=O)[nH]c12	4	6	31*	3	-3
O=C(NC(NNc1ccc([N+](=O)[O-])cc1)(C(F)(F)F)C(F)(F)F)c1ccccc1Cl	11	-38*	13	-1	-3
CCn1ccc2cc(S(=O)(=O)N3CCC(C(=O)NCc4ccc(F)cc4)CC3)ccc21	-4	-11	6	0	2
CCN(CC)c1ccc2cc(C(N)=O)c(=O)oc2c1	4	1	32*	0	2
O=C(Nc1nnc(S(=O)(=O)N2CCc3ccccc32)s1)c1ccccc1	12	8	0	0	-1
O=C(NCc1ccccc1Cl)c1ccc(NC(=O)N2CCCCc3ccccc32)cc1	6	-2	3	-1	1
COc1cccc(OCCn2cc(C(=O)c3ccco3)c3ccccc32)c1	-1	-1	50*	-1	-7
CCNC(=S)NNC(=O)c1cc(CC(C)C)nc2ccccc12	-5	-46*	2	0	-1
Cc1ccc(S(=O)(=O)Nc2ccc(NC(=O)Nc3cccc(C(F)(F)F)c3)cc2)cc1	8	-1	3	0	-8
CCN(C(=O)CCS(=O)(=O)c1ccc2c(c1)CCN2C(C)=O)c1cccc(C(F)(F)F)c1	-4	-2	0	-1	2
COc1ccc(OCCCC(=O)Nc2cccc(C(C)=O)c2)cc1	0	-47*	9	-1	-5
COc1ccc(-n2c(/C=C/c3c(C)[nH]c4ccccc34)nc3ccccc3c2=O)cc1	-1	-57*	0	-2	-2
COc1ccc(S(=O)(=O)NC2CCN(C#N)CC2)cc1	0	-11	0	2	-1
CCCC(=O)OCCNc1cc(Sc2nccn2C)c2nonc2c1[N+](=O)[O-]	-11	-32*	3	0	-9
CCC(NC(=O)c1cc(COc2cc(C)c(Cl)c(C)c2)on1)c1ccncc1 (centres undefined)	-1	65	36*	3	-4
COC(=O)C1(c2ccccc2)NC(c2ccc(O)cc2)C2C(=O)N(c3ccc4c(c3)OCO4)C(=O)C21 (centres undefined)	-1	-56*	0	0	-5
COc1ccc(S(=O)(=O)N2CCC(O)(c3ccc(Cl)cc3)CC2)cc1	0	-36*	11	1	-7
CC(NC(=O)CN1C(=O)NC2(CCc3ccccc32)C1=O)c1ccc2c(c1)OCCO2 (centres undefined)	0	-42*	-1	-1	-3

Compound activity: PubChem, National Center for Advancing Translational Sciences (NCATS)
